Test [1] is described as follows: inhibitors of TNFa-induced NFkB p65 translocation, primary screen, imaging, HUVEC, MLSMR starter and 10KST1 sets (AID 438;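 active = inhibition above 20% together with a positive visual image hit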;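 note: compound added about 3h40 before a 20 min TNFalpha stimulation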;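 for inhibition: signal is the nuclear over cytoplasmic p65 intensity ratio per well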). The note with it: HUVEC TNFa-induced p65 nuclear translocation; cell count: measured here: nuclei count (cytotoxicity indicator), at 2.08 µM; inhibition: at 2 µM, stronger effect = higher value, 0% TNFa-plus-vehicle, 100% no-TNFa wells.
A short description of test [2]: reduction of polyQ htt aggregates in cells – imaging, exon1htt(103Q)mCFP cells, high-content imaging, primary screen (AID 483;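 active = visual image review flags a hit and inhibition of aggregation exceeds 20%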;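 note: compound exposure lasted 3 days before fixation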;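 for nuclei count: percent of the per-plate median nuclei count of sample wells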). The note with it: exon1htt(103Q)mCFP cell line, aggregate imaging, at 2 µM; inhibition of aggregation: stronger effect = higher value; nuclei count: measured here: cell count, toxicity.
Test [3] is described as follows: endothelial E-selectin expression blockers – imaging, HUVEC, immunofluorescence, MLSMR starter and 10KST1 sets, primary screen (AID 487;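 active = visually confirmed hit in the image check and inhibition above 20%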;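 for inhibition: signal is fraction of cell area covered by stained E-selectin grains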;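 for nuclei count: 100% = median nuclei count of all wells on the same plate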). The note with it: HUVEC TNFalpha-induced E-selectin immunofluorescence imaging, at 2 µM; inhibition: stronger effect = higher value; nuclei count: measured here: cell number, toxicity.
Test [4] in a line: Primary imaging screen for DUSP6 inhibitors that restore phospho-Erk in transfected HeLa cells, chemical complementation (AID 609;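 active = compounds giving at least 50% inhibition in the cell-based MKP-3 phosphatase rescue imaging test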;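 for inhibition: phospho-Erk level distribution per well compared with pooled transfected vehicle control wells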). As to conditions: HeLa MKP-3 transfected, phospho-Erk imaging KS statistic, at 10 µM, cells stimulated with TPA for 15 min.
Test [5] addresses Dual specificity protein phosphatase 6 (Homo sapiens) (UniProt Q16828). Described as above. As to conditions: HeLa MKP-3 transfected, phospho-Erk imaging KS statistic; at 10 µM; stronger effect = higher value; cells stimulated with TPA for 15 min.
The target in test [6] is Voltage-gated potassium channel subunit beta-2 (Rattus norvegicus) (UniProt P62483). In words: inhibitors of rat Kvbeta2 reductase activity – biochemical, NADPH fluorescence, primary screen (AID 622;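 active = fluorescence slope higher than the sample average by over 3 SD, cut at about -0.22 in these data, passing the limit was not always enough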;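 note: slope of raw intensity against log time taken from 70 to 1610 s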). As to conditions: recombinant KvBeta, 4-cyanobenzaldehyde reduction, at 10 µM, stronger effect = higher value.
Voltage-gated potassium channel subunit beta-2 (Rattus norvegicus), sequence (P62483 whole entry, looked up): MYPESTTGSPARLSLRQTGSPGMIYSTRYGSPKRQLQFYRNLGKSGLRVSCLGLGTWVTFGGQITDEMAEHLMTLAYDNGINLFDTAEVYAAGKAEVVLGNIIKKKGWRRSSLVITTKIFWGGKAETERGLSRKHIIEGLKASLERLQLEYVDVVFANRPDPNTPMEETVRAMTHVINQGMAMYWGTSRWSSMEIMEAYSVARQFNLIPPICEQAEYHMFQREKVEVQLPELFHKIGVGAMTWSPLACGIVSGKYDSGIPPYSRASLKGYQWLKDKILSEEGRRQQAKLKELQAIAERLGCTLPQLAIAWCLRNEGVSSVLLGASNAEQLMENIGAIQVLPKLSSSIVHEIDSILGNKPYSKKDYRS
Test [7] shares this target. In words: enhancers of rat Kvbeta2 NADPH turnover – biochemical, NADPH fluorescence, primary screen (AID 623;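 active = NADPH fluorescence slope more negative than the mean of all samples by about 3 SD, 99.7% confidence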;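 note: fluorescence intensity change per second fitted from 20 to 320 s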). As to conditions: Recombinant KvBeta, NADPH fluorescence decrease slope, 10 min; at 10 µM; stronger effect = lower value.
Test [8] deals with Alpha-2C adrenergic receptor (Homo sapiens) (UniProt P18825). In words: compounds altering alpha2C-coupled GIRK flux – cell-based, HEK293 alpha2C/GIRK1/2, thallium flux, primary screen (AID 624;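 active = fluorescence slope after compound addition differing from the mean of all screened samples at 99.7% confidence, in either direction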;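 note: slope of fluorescence ratio to pre-addition baseline per second over 15 to 24 s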). As to conditions: thallium flux BTC fluorescence, at 10 µM, actives lie on both sides.
Alpha-2C adrenergic receptor (Homo sapiens), sequence (P18825 whole entry, looked up): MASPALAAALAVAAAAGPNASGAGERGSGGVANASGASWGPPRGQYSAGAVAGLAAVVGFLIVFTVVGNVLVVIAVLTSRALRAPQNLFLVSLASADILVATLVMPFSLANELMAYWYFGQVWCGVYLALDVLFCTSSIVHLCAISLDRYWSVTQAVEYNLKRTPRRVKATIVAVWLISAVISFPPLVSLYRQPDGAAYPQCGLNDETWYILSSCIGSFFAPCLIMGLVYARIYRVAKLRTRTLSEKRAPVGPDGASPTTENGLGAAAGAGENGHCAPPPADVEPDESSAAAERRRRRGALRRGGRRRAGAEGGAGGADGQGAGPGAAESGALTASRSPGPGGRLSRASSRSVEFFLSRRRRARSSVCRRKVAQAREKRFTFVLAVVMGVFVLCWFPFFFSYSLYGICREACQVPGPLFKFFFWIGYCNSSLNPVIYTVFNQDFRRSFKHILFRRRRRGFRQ
A short description of test [9]: inhibitors of larval lipid processing in zebrafish, primary screen, whole organism, PED6 fluorescence, gall bladder and intestine (AID 686;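 active = a full or partial loss of lipid-probe fluorescence in the fish gall bladder, intestine or both, judged by eye; inactive = no fluorescence loss, or compound toxic to the fish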;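 note: larvae 5 to 7 days old with five fish per well; signal comes from phospholipase A2 cleavage of quenched PED6 carried via bile; overnight exposure to compound and PED6 before scoring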). The note with it: Zebrafish larvae PED6 lipid processing, fluorescence scoring; screened at 20 µM (by protocol).
Test [10] can be described thus: loss of swimming-algae plug formation – whole organism, Chlamydomonas reinhardtii, WT vs cilia-less mutant, absorbance, 96-well, primary screen (AID 463189).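 Note: 0% = wild type cc124 cells in DMSO and 100% = ciliumless bld1 mutant cells.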 As to conditions: Chlamydomonas reinhardtii gravitaxis, OD600 absorbance, 2 days; at 10 µM; stronger effect = higher value.
Test [11] is described as follows: blockers of RIG-like receptor reporter activation – cell-based, Sendai virus stimulus, luciferase, 10K MLSCN set, TLR/RLR signaling modifier project, primary screen (AID 602276;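 active = inhibition at or above 50% at 10 µM; inactive = inhibition below 50%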;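 note: firefly luciferase from ISG56 promoter only with Renilla not read in this screen; 0% = Sendai virus plus DMSO and 100% = medium plus DMSO without virus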). As to conditions: HEK293 RL24 IRF3 luciferase reporter, at 10 µM, stronger effect = higher value.
The nature of test [12]: TLR3 IRF3 reporter activation blockers – cell-based, poly I:C stimulus, luciferase, 10K MLSCN set, primary screen (AID 602277;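 active = inhibition of the reporter signal at or above 50%; inactive = inhibition below 50%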). As to conditions: HEK293-TLR3 RL24 IRF3 luciferase reporter, at 10 µM, stronger effect = higher value. (In general: Reporter assays use an easily measured gene product as a stand-in for the process of interest.)
[13] abbreviates: measured here: cell density z-score.
The mark [14] stands for this setting: measured here: nuclear c-Myc green intensity z-score.
Where [15] appears, read: measured here: nuclear pErk red intensity z-score, stronger effect = higher value.

Values joined by “and” are separate entries in the source; they are usually repeats but may differ in a detail not shown here. Equal values may be shown once. Active and inactive are the calls of the source.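 Rule for the calls, unless noted: active = inhibition at or above 50% relative to wild type and mutant plate controls; inactive = inhibition below 50%.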

Dual specificity protein phosphatase 6 (Homo sapiens), sequence (Q16828 whole entry, looked up): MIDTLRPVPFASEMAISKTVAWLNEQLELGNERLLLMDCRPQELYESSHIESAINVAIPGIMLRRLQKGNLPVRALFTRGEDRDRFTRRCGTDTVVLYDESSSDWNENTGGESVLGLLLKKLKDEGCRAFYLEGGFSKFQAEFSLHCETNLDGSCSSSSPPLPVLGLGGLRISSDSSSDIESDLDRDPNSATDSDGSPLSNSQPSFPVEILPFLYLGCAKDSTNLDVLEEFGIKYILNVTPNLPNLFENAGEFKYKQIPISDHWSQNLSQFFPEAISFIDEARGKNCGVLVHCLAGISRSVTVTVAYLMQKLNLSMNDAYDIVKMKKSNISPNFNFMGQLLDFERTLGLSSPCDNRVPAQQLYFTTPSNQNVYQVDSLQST

Turning to `c1cncc(-c2nnc3sc(-c4ccco4)nn23)c1`, the cell count in test [1] was determined as 535. For the same molecule, the inhibition in test [1] is 0.4% (inactive); in test [3], -81.8% (inactive); in test [5], -2.47% (inactive); in test [10], 1.41% (inactive); in test [11] it was 13.2% (inactive); in test [12] it was -2.28% (inactive). For the same molecule, in test [2], the inhibition of aggregation is 3.4% (inactive). The nuclei count in test [2] came out at 94.2%; in test [3], 105%. Moreover, the values for the z-score in test [4] (setting [13]), in [4] (setting [14]) and in [4] (setting [15]) were 0.315, -1.33 and 1.09, respectively. Also, the fluorescence slope in [6] is -0.476 (inactive). In [7], the NADPH fluorescence slope is -8.1e-06 (inactive). In [8], the slope is 0.00677 (inactive). Besides, the result in test [9] was inactive.

Consider `CC1CCc2cc(F)cc3c(O)c(C(=O)Nc4cnccn4)c(=O)n1c23` (stereo not drawn), for which, in test [1], the cell count turned out to be 457. The inhibition in test [1] was -7.7% (inactive); in test [3], -40.6% (inactive); in test [5] it was 17.5% (inactive); in [10], -9.12% (inactive); in test [11], 13.2% (inactive); in test [12], 21.7% (inactive). In [2], the inhibition of aggregation is 3.8% (inactive). For the same molecule, the nuclei count in test [2] was 99.3%; in [3] it was 99.4%. Moreover, the z-score in [4] (setting [13]) was determined as 0.762; in [4] (setting [14]), 0.74; in test [4] (setting [15]), 0.103. In addition, in test [6], the fluorescence slope was -0.351 (inactive). Moreover, the NADPH fluorescence slope in [7] is 2e-05 (inactive). Further, the slope in test [8] is 0.0057 (inactive). In addition, the outcome in [9] was inactive.

On to `CC1=C(/C=C/C(C)=C/C=C/C(C)=C/C(=O)O)C(C)(C)CCC1`, for which the cell count in test [1] was 678. The inhibition is 3.5% (inactive) in [1]; -69% (inactive) in test [3]; 19% (inactive) in [5]; 8.28% (inactive) and -12% (inactive) in test [10]; -11.8% (inactive) in test [11]; -27.2% (inactive) in [12]. The inhibition of aggregation in test [2] is -22.6% (inactive). Besides, the nuclei count in [2] worked out at 97.6%; in test [3] it was 121%. Also, the z-score in test [4] (setting [13]) was -0.898; in test [4] (setting [14]), 1.94; in test [4] (setting [15]), -1.68. Moreover, in test [6], the fluorescence slope is -0.448 (inactive). Also, in test [7], the NADPH fluorescence slope is -4.4e-05 (inactive). Besides, the slope in test [8] was 0.00401 (inactive). In test [9], the call was inactive.

With `Cc1nc2c(c(=O)n1CC1CCCO1)c1nc3ccccc3nc1n2CC(C)C` (stereo not drawn), the cell count in test [1] amounted to 460. Moreover, the inhibition in test [1] was -4.3% (inactive); in test [3], -42.3% (inactive); in [5] it was 9.42% (inactive); in test [10] it was 0.529% (inactive); in [11], 20.9% (inactive); in test [12] it was 22.8% (inactive). Moreover, in test [2], the inhibition of aggregation is 12.6% (inactive). Besides, the nuclei count in test [2] was 107%; in test [3] it was 96.8%. Further, the z-score is 1.43 in test [4] (setting [13]), 1.1 in test [4] (setting [14]) and -2.3 in test [4] (setting [15]). For the same molecule, the fluorescence slope in [6] is -0.449 (inactive). The NADPH fluorescence slope in test [7] is -6.4e-05 (inactive). Besides, the slope in test [8] was 0.00602 (inactive). Moreover, in test [9], the molecule was called inactive.

In the case of `CC(=O)Oc1cc(C(C)C)c(OCCN(C)C)cc1C`, in [1], the cell count was determined as 467. Moreover, the inhibition in test [1] was -9.4% (inactive); in test [3], -10.4% (inactive); in test [5], 13.3% (inactive); in test [10], 6.3% (inactive) and 24.6% (inactive); in [11], 15% (inactive); in test [12] it was 49.2% (inactive). For the same molecule, the inhibition of aggregation in test [2] is 22.4% (inactive). Moreover, the nuclei count in test [2] was 95.3%; in test [3] it was 108%. For the same molecule, the z-score is -0.0151 in test [4] (setting [13]), 0.045 in test [4] (setting [14]) and -0.157 in test [4] (setting [15]). The fluorescence slope in test [6] was -0.475 (inactive). The NADPH fluorescence slope in test [7] was -5.3e-05 (inactive). The slope in [8] is 0.0046 (inactive). Also, the outcome in [9] was inactive.

For `NS(=O)(=O)c1cc2c(cc1Cl)NC=NS2(=O)=O`, in [1], the cell count was found to be 531. Further, the inhibition in test [1] was -6.4% (inactive); in test [3] it was 13.8% (inactive); in test [5], 23.2% (inactive); in test [10] it was 11.8% (inactive) and 7.71% (inactive); in [11], -14.2% (inactive); in test [12] it was -10.5% (inactive). The inhibition of aggregation in test [2] is -4.4% (inactive). Also, the results for the nuclei count in [2] and in [3] were 92.2% and 108%, respectively. Further, the z-score in test [4] (setting [13]) was 0.808; in test [4] (setting [14]), 0.404; in test [4] (setting [15]), -1.03. The fluorescence slope in [6] was -0.492 (inactive). Moreover, the NADPH fluorescence slope in test [7] was -0.000201 (active). Further, the slope in [8] is 0.00527 (inactive). The molecule was classed as inactive in [9].

For `COc1cc(-c2nn3c(-c4cccnc4)nnc3s2)cc(OC)c1OC`, in test [1], the cell count was 561. For the same molecule, the inhibition in [1] was -0.7% (inactive); in [3], -152% (inactive); in test [5] it was 15.5% (inactive); in [10], 18.4% (inactive); in test [11], 12.1% (inactive); in test [12], 8.92% (inactive). Also, the inhibition of aggregation in test [2] was -9.6% (inactive). Moreover, the results for the nuclei count in test [2] and in test [3] were 103% and 134%, respectively. Besides, the results for the z-score in [4] (setting [13]), in [4] (setting [14]) and in test [4] (setting [15]) were 0.586, -0.752 and -1.22, respectively. The fluorescence slope in test [6] is -0.41 (inactive). In addition, in test [7], the NADPH fluorescence slope was -0.000121 (inactive). Further, the slope in test [8] was 0.0074 (inactive). For the same molecule, in test [9], the result was inactive.

Regarding `CC(C)N=c1cc2n(-c3ccc(Cl)cc3)c3ccccc3nc-2cc1Nc1ccc(Cl)cc1`, in [1], the cell count worked out at 636. For the same molecule, the inhibition is -2.8% (inactive) in test [1]; -163% (inactive) in test [3]; -0.493% (inactive) in [5]; 157% (active) in test [10]; -7.35% (inactive) in [11]; 33.1% (inactive) in test [12]. Moreover, the inhibition of aggregation in test [2] is -9.9% (inactive). In addition, the results for the nuclei count in test [2] and in test [3] were 102% and 126%, respectively. Moreover, the z-score is -0.698 in [4] (setting [13]), -0.296 in test [4] (setting [14]) and 0.758 in test [4] (setting [15]). Further, the fluorescence slope in test [6] was -0.535 (inactive). Also, the NADPH fluorescence slope in test [7] is -1.6e-05 (inactive). Moreover, in [8], the slope was 0.00125 (inactive). Moreover, the outcome in test [9] was “active; weak signal in gallbladder and intestine”.

`CC(C)COc1nc2ccccc2nc1C(C#N)C(=O)NC1CCCCC1` (stereo not drawn): the cell count in test [1] stood at 342. In addition, the inhibition in [1] is -6.5% (inactive); in test [3] it was -27.9% (inactive); in [5] it was -5.26% (inactive); in test [10], 9.16% (inactive); in test [11], 13.4% (inactive); in test [12] it was 8.92% (inactive). In addition, in [2], the inhibition of aggregation was 11.7% (inactive). The nuclei count in test [2] was 98.8%; in [3], 133%. In addition, the z-score was found to be 0.00555 in test [4] (setting [13]), 0.614 in test [4] (setting [14]) and 0.00363 in test [4] (setting [15]). Also, in test [6], the fluorescence slope is -0.423 (inactive). Besides, in test [7], the NADPH fluorescence slope is -0.00013 (inactive). Also, the slope in test [8] was 0.00573 (inactive). In test [9], the result was inactive.

What is called inhibition is the relative decrease from the control value, in per cent.

The values are drawn from PubChem BioAssay.
